Reference: PubChem BioAssay (NCI)
About 83,000 compounds went through this panel and 20% of them were active in at least one assay; those are over-represented in the sample as a whole.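 96-well plates, one dose, 48 hours. Percent growth reported; active if below 10.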 Unmarked numbers belong to inactive results. Calls of active or inactive are those of the source.

The compounds below were run on NCI/ADR-RES ovarian (assay: NCI-60 one-dose screen, 48 h (100 = growth as untreated, 0 = no growth, -100 = all killed)). Conditions: 10 µM unless noted.

**Q.** For `CCCn1cnc2c(c1=N)C(c1ccc(Cl)cc1)c1sc3c(CC)cccc3c1O2` (stereo not drawn), which growth is on record?
**A.** The growth was 10.4%.

**Q.** How did the growth turn out when `Cc1ccc(C2=Nn3c(nnc3-c3ccccc3)SC2)cc1` was run?
**A.** The growth was 14.1%.

**Q.** How did the growth turn out when `Cc1ccc2sc3c(c2c1)OC(N)=C(C#N)C3c1ccc(Cl)cc1` (stereo not drawn) was run?
**A.** Its growth is 76.2%.

**Q.** `Cc1ccc(NC(=O)N[C@@H](Cc2cc(F)cc(F)c2)C(=O)NC2C(=O)N3C[C@H](O)C[C@H]3C(=O)N3CCCC[C@H]3C(=O)N[C@@H](CO)C(=O)N3C[C@H](C)C[C@H]3C(=O)O[C@H]2C)c(F)c1` (stereo partly drawn) was tested. Which growth did it give?
**A.** The growth was 107%.

The compounds below were run on T-47D breast in the same assay as above. Conditions: 10 µM unless noted.

**Q.** For `COc1cc(OC)c(S(N)(=O)=O)cc1C(C)=O`, which growth is on record?
**A.** Its growth is 98.3%.

**Q.** How did the growth turn out when `O=S(=O)(Nc1ccc2c(c1)OCO2)c1ccc(-c2cnc(C3CC3)o2)cc1` was run?
**A.** Its growth is 31.7%.

**Q.** `COc1cccc2c1CN(C(=O)c1ccc(O)c(C(=O)N3Cc4ccc(OCCC[P+](c5ccccc5)(c5ccccc5)c5ccccc5)cc4C3)c1)C2` was tested. Which growth did it give?
**A.** Its growth is 37.6%.

**Q.** How did the growth turn out when `O=S(=O)(Nc1ccc(I)cc1Cl)c1ccc(-c2cnc(C3CC3)o2)cc1` was run?
**A.** Its growth is 31.7%.

**Q.** Which growth does the source give for `C=C(C=O)[C@@H]1CC[C@]2(CO)CC[C@]3(C)[C@H](CC[C@@H]4[C@@]5(C)CCCNC(C)(C)[C@@H]5CC[C@]43C)[C@@H]12` here?
**A.** Its growth is 13.3%.

**Q.** `C=CCn1c(SCC(=O)Nc2ccc(C(=O)/C=C/c3cccc([N+](=O)[O-])c3)cc2)nnc1-c1c[nH]c2ccccc12` was tested. Which growth did it give?
**A.** The growth was 59.8%.

**Q.** For `CNC(=O)c1c(NC(=O)c2cccc(C(F)(F)F)c2F)sc2c1CCC(=O)C2`, which growth is on record?
**A.** Its growth is 13.8%.

**Q.** For `COc1ccc(C2c3sc4c(C)cccc4c3Oc3nc(CC(=O)Nc4ccccc4)[nH]c(=O)c32)cc1` (stereo not drawn), which growth is on record?
**A.** The growth was 84.4%.

**Q.** `COCCNc1ccc2ncc(C#Cc3cncc(C(=O)Nc4ccc(CN5CCN(C)CC5)c(C(F)(F)F)c4)c3)n2n1` was tested. Which growth did it give?
**A.** Its growth is -7.3% (active).

**Q.** How did the growth turn out when `CCN1CCN(C(=O)[C@]23CCC(C)(C)C[C@H]2C2=CC[C@@H]4[C@@]5(C)Cc6c([nH]c7ccccc67)C(C)(C)[C@@H]5CC[C@@]4(C)[C@]2(C)CC3)CC1` was run?
**A.** Its growth is 72.6%.

**Q.** For `CCn1c(SCC(=O)Nc2cccc(C(=O)/C=C/c3ccc(C)cc3)c2)nc2ccccc2c1=O`, which growth is on record?
**A.** Its growth is 70.7%.

**Q.** Which growth does the source give for `CN1c2ccccc2Sc2cc(C=C(C#N)C#N)ccc21` here?
**A.** Its growth is 92.6%.

**Q.** How did the growth turn out when `CN1CCN(Cc2ccc(NC(=O)c3cncc(C#Cc4cnn5cccnc45)c3)cc2C(F)(F)F)CC1` was run?
**A.** Its growth is 54.2%.

**Q.** For `N#Cc1cccc(/C(N)=N/C(N)=N/c2nc3ccccc3s2)c1`, which growth is on record?
**A.** The growth was 34.1%.

**Q.** For `NS(=O)(=O)c1ccc(Nc2nc(N/N=C/c3c[nH]c4ccccc34)nc(Nc3ccccc3)n2)cc1`, which growth is on record?
**A.** Its growth is 35.3%.

**Q.** With `N#C/C(=C\c1ccc(-c2ccc(Cl)cc2Cl)o1)c1ccc(F)cc1` as the compound, how does the growth read?
**A.** The growth was 78.8%.

**Q.** With `O=C1/C(=C/C=C/c2ccco2)SC(=S)N1C1CCCCC1` as the compound, how does the growth read?
**A.** The growth was 68.8%.

**Q.** With `O=C(Nc1cccc(Cl)c1)Nc1nc2ccc([N+](=O)[O-])cc2o1` as the compound, how does the growth read?
**A.** The growth was -10.9% (active).

**Q.** With `COc1cccc(C(=O)Nc2cccc(C#Cc3cccc4[nH]nc(N)c34)c2)c1` as the compound, how does the growth read?
**A.** The growth was 38%.

**Q.** How did the growth turn out when `COc1cc(OC)c(S(N)(=O)=O)cc1C(=O)/C=C/c1ccc(Cl)cc1` was run?
**A.** Its growth is 26.1%.

**Q.** For `COc1cc2nc(Cl)nc(Nc3cccc(C4=Nc5c(N)nc(N)nc5NC(c5ccc(Br)cc5)C4)c3)c2cc1OC` (stereo not drawn), which growth is on record?
**A.** The growth was 85.1%.

**Q.** How did the growth turn out when `CC1=N[C@@H]2CN(C(=O)OC(C)(C)C)C[C@@H]2n2c1cc1ccccc1c2=O` was run?
**A.** Its growth is 98.8%.

**Q.** How did the growth turn out when `O=S(=O)(NCCNc1nccc(-n2cnc3ccccc32)n1)c1ccc(Br)cc1` was run?
**A.** Its growth is 59.1%.

**Q.** With `Cc1cc(-c2ccc(Cl)cc2)n(Cc2nnc(SCC(=O)Nc3ccc(S(N)(=O)=O)cc3)n2C2CCCCC2)n1` as the compound, how does the growth read?
**A.** Its growth is 108%.

**Q.** For `COc1cc(OC)cc(C(=O)Nc2sc3c(c2C(N)=O)CCC(=O)C3)c1`, which growth is on record?
**A.** Its growth is 7.67% (active).

**Q.** For `COc1cccc2cc(-c3cc4ccccc4[nH]3)/c(=N\NC(=O)c3ccc(Cl)cc3)oc12`, which growth is on record?
**A.** Its growth is 13.3%.

**Q.** For `CC(C)(C)c1ccc(CC(=O)Nc2sc3c(c2C(N)=O)CCC(=O)C3)cc1`, which growth is on record?
**A.** Its growth is -15.4% (active).

**Q.** How did the growth turn out when `c1cn2c(ccc3nc(-c4cn[nH]c4)c4c(c32)CCCC4)n1` was run?
**A.** Its growth is 45.4%.

**Q.** Which growth does the source give for `COc1cc(-c2nn(C(C)(C)C)cc2-c2ccnc(NCCCNS(=O)(=O)c3ccc(F)cc3)n2)ccc1Cl` here?
**A.** The growth was 85.1%.

**Q.** For `Clc1nc2ccccc2nc1-c1nnc(C2CCCCC2)o1`, which growth is on record?
**A.** Its growth is 86%.

**Q.** `CCCn1cnc2c(c1=N)C(c1ccc(F)cc1)c1sc3c(CC)cccc3c1O2` (stereo not drawn) was tested. Which growth did it give?
**A.** The growth was 72.7%.

**Q.** For `COc1ccc(-n2c(/C=C3\C(=O)Nc4ccccc43)ccc2CO)cc1`, which growth is on record?
**A.** Its growth is 88.8%.

**Q.** How did the growth turn out when `N#Cc1ccccc1Cn1c2nc(=N)c3ccccc3c-2nc2ccccc21` was run?
**A.** Its growth is 66.8%.

**Q.** Which growth does the source give for `COc1cc2nc(Cl)nc(Nc3cccc(C4=Nc5c(N)nc(N)nc5NC(c5ccc(F)cc5)C4)c3)c2cc1OC` (stereo not drawn) here?
**A.** Its growth is 63.7%.

**Q.** How did the growth turn out when `CCn1c2ccccc2c2cc(-n3nncc3-c3ccccc3)ccc21` was run?
**A.** The growth was 61.8%.

**Q.** How did the growth turn out when `CCCn1cnc2c(c1=N)C(c1ccc(Cl)cc1)c1sc3c(CC)cccc3c1O2` (stereo not drawn) was run?
**A.** The growth was 10.2%.

**Q.** Which growth does the source give for `Cc1ccc(C2=Nn3c(nnc3-c3ccccc3)SC2)cc1` here?
**A.** The growth was 29.2%.

**Q.** For `Cc1ccc2sc3c(c2c1)OC(N)=C(C#N)C3c1ccc(Cl)cc1` (stereo not drawn), which growth is on record?
**A.** The growth was 56.6%.

**Q.** For `Cc1ccc(NC(=O)N[C@@H](Cc2cc(F)cc(F)c2)C(=O)NC2C(=O)N3C[C@H](O)C[C@H]3C(=O)N3CCCC[C@H]3C(=O)N[C@@H](CO)C(=O)N3C[C@H](C)C[C@H]3C(=O)O[C@H]2C)c(F)c1` (stereo partly drawn), which growth is on record?
**A.** The growth was 32.5%.
